From the supplement of paper PMC8699584 come the findings set out here.

Values joined by “and” are separate entries in the source; they are usually repeats but may differ in a detail not shown here. Equal values may be shown once. Where a name gives a salt, the structure may show the parent alone. ± gives the standard deviation of the averaged measurements.

In general, cell viability refers to a read-out of living cells in per cent, often relative to untreated cells.

The test system of one experiment is Molm13. Nature of the experiment: cell viability relative to DMSO control (bortezomib = 0%); higher = less growth inhibition. The following applies: 10 nM; 72 h. Put shortly: (§1)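 FLT3-ITD+ acute myeloid leukemia cells were dispensed onto a library of 679 approved and investigational compounds in 384-well plates, at 1000 cells per well in 50 µL and a single 10 nM dose, for 72 h. The screen was run in duplicate. Cell viability was read by CellTiter-Glo luminescence on an EnVision reader. Values were converted to percentages by per-plate linear regression between DMSO-treated cells (100%) and positive-control-treated cells (0%).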
As to `c1cc(-c2cnn3cc(-c4ccc(OCCN5CCCCC5)cc4)cnc23)ccn1` [Dorsomorphin dihydrochloride], the cell viability worked out at 58.3 ± 6.7%.
Take `COc1ccc([C@@H]2OC[C@H]3[C@@H]2CO[C@@H]3c2ccc(O[C@@H]3O[C@H](CO)[C@@H](O)[C@H](O)[C@H]3O)c(OC)c2)cc1OC` [Forsythin]: the cell viability was found to be 123 ± 20%.
In the case of `c1cc(-c2cnn3cc(-c4ccc(OCCN5CCCCC5)cc4)cnc23)ccn1`, the cell viability worked out at 95.5 ± 6%.
With `Cc1ccc(NC(=O)c2cccc(N(C)C)c2)cc1NC(=O)c1ccc(O)cc1`, the cell viability worked out at 94.6 ± 6%.
Regarding `NC(=O)Nc1cc(-c2cccc(F)c2)sc1C(=O)N[C@H]1CCCNC1`, the cell viability was -11.2 ± 3.9%.
In the case of `Fc1ccc(-c2nc3n(c2-c2ccncc2)CCS3)cc1`, the cell viability stood at 102.8 ± 0.71%.
With `CC(C)(C)c1cc(C=C(C#N)C(N)=S)cc(C(C)(C)C)c1O`, the cell viability amounted to 108 ± 5.4%.
Regarding `COc1cc(N2CCN(C)CC2)ccc1Nc1nccc(-c2cn(C)c3cnccc23)n1`, the cell viability was determined as 118 ± 3.1%.
Same read-out and setting: the same measure for `NC(=O)c1ncn([C@@H]2O[C@H](CO)[C@@H](O)[C@H]2O)n1` [Ribavirin]: 98.7 ± 13%; for `Cc1ccc2nc(-n3[nH]c(C)c(Cc4ccccc4)c3=O)[nH]c2c1`: 103 ± 0.84%.
Regarding `C#Cc1cccc(Nc2ncnc3cc(OCCOC)c(OCCOC)cc23)c1` [Erlotinib hydrochloride], the cell viability is 108 ± 9.8%.
Turning to `COc1cc2ncnc(Nc3ccccc3)c2cc1OC`, the cell viability was found to be 97.1 ± 10%.
Turning to `Cc1cc(Nc2cc(CN3CCOCC3)c3nc(C)c(Cc4ccc(Cl)cc4F)n3n2)n[nH]1`, the cell viability was 82.5 ± 8.9%.
Regarding `CN1CCCN(C(=O)c2cccc(-c3ccc(/C=C4/C(=O)Nc5ccc(Cl)cc54)o3)c2)CC1`, the cell viability is 127 ± 13%.
On the same count and under the same terms, the same measure for `Brc1c(Br)c(Br)c2n[nH]nc2c1Br`: 113 ± 13%; for `N#CC[C@H](C1CCCC1)n1cc(-c2ncnc3[nH]ccc23)cn1` [Ruxolitinib]: 105 ± 10%.
In the case of `CC[C@@](C)(Nc1ccnc(-c2c[nH]c3ncccc23)n1)C(=O)NCC(F)(F)F` [Decernotinib(VX-509)], the cell viability was found to be 98.6 ± 1.4%.
With `Oc1ccc(-c2nc(-c3ccc(F)cc3)c(-c3ccncc3)[nH]2)cc1`, the cell viability is 94% and 105%.
For `C[C@@]1(C(=O)Nc2ccc(F)nc2)CCCN1c1nc(Nc2cc(C3CC3)n[nH]2)c2cccn2n1`, the cell viability came out at 117 ± 2.5%.
Consider `O=C(O)c1ccc(-c2c[nH]c3ncc(-c4ccccc4)cc23)cc1C1CCCC1`, for which the cell viability amounted to 107 ± 1.1%.
Consider `NC(=O)c1ccc(-c2nc(-c3ccccn3)c(-c3ccc4c(c3)OCO4)[nH]2)cc1`, for which the cell viability was found to be 105 ± 16%.
With `C=CCn1c(=O)c2cnc(Nc3ccc(N4CCN(C)CC4)cc3)nc2n1-c1cccc(C(C)(C)O)n1`, the cell viability is 93.6 ± 20%.
For the molecule `COC(=O)C1=CC[C@@]23CC[C@@H]([C@@](C)(/C=C/C=C(\C)C(=O)O)OC2=O)[C@@]3(OC(C)=O)CC1` [Pseudolaric Acid B], the cell viability worked out at 101 ± 3.5%.
`Cc1ccc(C(=O)Nc2ccc(CN3CCN(C)CC3)c(C(F)(F)F)c2)cc1C#Cc1cnc2cccnn12`: the cell viability came to 6.99 ± 13%.
Same read-out and setting: the same measure for `NC(=O)c1ccc2nc(-c3ccc(Oc4ccc(Cl)cc4)cc3)[nH]c2c1`: 100 ± 13%.
Consider `CC(=O)O[C@H]1C(=O)[C@@]2(C)[C@H]([C@H](OC(=O)c3ccccc3)[C@]3(O)C[C@H](OC(=O)[C@H](O)[C@@H](NC(=O)c4ccccc4)c4ccccc4)C(C)=C1C3(C)C)[C@]1(OC(C)=O)CO[C@@H]1C[C@@H]2O` [Paclitaxel], for which the cell viability is -2.33 ± 4.8%.
The same measure, in the same setting: the same measure for `COc1cc(C(=O)N2CCC(N3CCN(C)CC3)CC2)ccc1Nc1ncc2c(n1)N(C)c1ccccc1C(=O)N2C`: 97.52 ± 0.43%.
Take `CNc1nc(-c2ccc3c(N)n[nH]c3c2)cc(N2C[C@@H](C(=O)NC3CCCCC3)CC[C@H]2C)n1`: the cell viability was 112 ± 2.6%.
As to `CN1C/C=C/CCOc2cccc(c2)-c2ccnc(n2)Nc2cccc(c2)C1`, the cell viability is 86.77 ± 0.29%.

For the next experiment, the system named is Mv4-11. The description is as above. The following applies: 10 nM; 72 h. The gist of the method: as §1
Take `Cc1cc(CN2CCN(c3c(Br)cnc4nc(-c5ccc(N6CCN(C)CC6)cc5)[nH]c34)CC2)no1`: the cell viability turned out to be 95.3 ± 3.4%.
Take `C[C@H](Nc1ncnc2nc[nH]c12)c1cc2cccc(Cl)c2c(=O)n1-c1ccccc1` [Duvelisib (IPI-145, INK1197)]: the cell viability was found to be 111 ± 15%.
For `CS(=O)(=O)CCNCc1ccc(-c2ccc3ncnc(Nc4ccc(OCc5cccc(F)c5)c(Cl)c4)c3c2)o1` [Lapatinib], the cell viability was determined as 103.5 ± 0.39%.
Still for that read-out and setting: in the case of `CC(C)=CCC[C@](C)(O)[C@H]1CC[C@]2(C)[C@@H]1[C@H](O)C[C@@H]1[C@@]3(C)CC[C@H](O)C(C)(C)[C@@H]3[C@@H](O[C@@H]3O[C@H](CO)[C@@H](O)[C@H](O)[C@H]3O[C@@H]3O[C@@H](C)[C@H](O)[C@@H](O)[C@H]3O)C[C@]12C` [Ginsenoside Rg2] it was 93.6 ± 9.2%; in that of `O=C(O)c1ccc(Nc2ncc3c(n2)-c2ccc(Cl)cc2C(c2c(F)cccc2F)=NC3)cc1`, 107 ± 3.6%.
`O=C1NCCc2[nH]c(-c3ccncc3)cc21`: the cell viability is 115 ± 6.7%.
Regarding `Cc1[nH]c(/C=C2\C(=O)Nc3ccccc32)c(C)c1CCC(=O)O`, the cell viability is 108 ± 14%.
Take `C=CC(=O)Nc1cccc(Nc2nc(Nc3ccc(N4CCN(C(C)=O)CC4)cc3OC)ncc2C(F)(F)F)c1` [Rociletinib (CO-1686, AVL-301)]: the cell viability turned out to be 110 ± 1.6%.
For `O=C1NC(=O)/C(=C/c2ccc3c(c2)OCO3)S1`, the cell viability is 112 ± 8%.
Same read-out and setting: in the case of `O=C(COc1ccc(Cl)cc1)NC1CCC(NC(=O)COc2ccc(Cl)cc2)CC1` (centres undefined) it was 111 ± 14%; in that of `Cn1cc(-c2ccc3c(c2)CCN3C(=O)Cc2cccc(C(F)(F)F)c2)c2c(N)ncnc21`, 108 ± 18%.
`c1cc(-c2cnn3cc(-c4ccc(OCCN5CCCCC5)cc4)cnc23)ccn1` [Dorsomorphin dihydrochloride]: the cell viability was 65.7 ± 3.6%.
Take `COc1ccc([C@@H]2OC[C@H]3[C@@H]2CO[C@@H]3c2ccc(O[C@@H]3O[C@H](CO)[C@@H](O)[C@H](O)[C@H]3O)c(OC)c2)cc1OC` [Forsythin]: the cell viability was 102 ± 6.1%.
Same read-out and setting: the same measure for `c1cc(-c2cnn3cc(-c4ccc(OCCN5CCCCC5)cc4)cnc23)ccn1`: 117 ± 10%.
Regarding `Cc1ccc(NC(=O)c2cccc(N(C)C)c2)cc1NC(=O)c1ccc(O)cc1`, the cell viability was 103 ± 5.7%.
For `NC(=O)Nc1cc(-c2cccc(F)c2)sc1C(=O)N[C@H]1CCCNC1`, the cell viability was -9.83 ± 4.2%.
Consider `Fc1ccc(-c2nc3n(c2-c2ccncc2)CCS3)cc1`, for which the cell viability was determined as 98.2 ± 4.3%.
Regarding `CC(C)(C)c1cc(C=C(C#N)C(N)=S)cc(C(C)(C)C)c1O`, the cell viability was found to be 111 ± 3.4%.
Consider `COc1cc(N2CCN(C)CC2)ccc1Nc1nccc(-c2cn(C)c3cnccc23)n1`, for which the cell viability was 117 ± 7%.
As to `NC(=O)c1ncn([C@@H]2O[C@H](CO)[C@@H](O)[C@H]2O)n1` [Ribavirin], the cell viability was 106 ± 5.6%.
Still for that read-out and setting: the same measure for `Cc1ccc2nc(-n3[nH]c(C)c(Cc4ccccc4)c3=O)[nH]c2c1`: 106 ± 4.3%; for `C#Cc1cccc(Nc2ncnc3cc(OCCOC)c(OCCOC)cc23)c1` [Erlotinib hydrochloride]: 121 ± 20%; for `COc1cc2ncnc(Nc3ccccc3)c2cc1OC`: 107 ± 12%.
In the case of `Cc1cc(Nc2cc(CN3CCOCC3)c3nc(C)c(Cc4ccc(Cl)cc4F)n3n2)n[nH]1`, the cell viability is 113 ± 2%.
As for `CN1CCCN(C(=O)c2cccc(-c3ccc(/C=C4/C(=O)Nc5ccc(Cl)cc54)o3)c2)CC1`, the cell viability was 120 ± 2.9%.
In the case of `Brc1c(Br)c(Br)c2n[nH]nc2c1Br`, the cell viability came out at 97.11 ± 0.32%.
Turning to `N#CC[C@H](C1CCCC1)n1cc(-c2ncnc3[nH]ccc23)cn1` [Ruxolitinib], the cell viability was determined as 111.1 ± 0.83%.
As for `CC[C@@](C)(Nc1ccnc(-c2c[nH]c3ncccc23)n1)C(=O)NCC(F)(F)F` [Decernotinib(VX-509)], the cell viability amounted to 89.3 ± 6.1%.
On to `Oc1ccc(-c2nc(-c3ccc(F)cc3)c(-c3ccncc3)[nH]2)cc1`, for which the cell viability is 104% and 106%.
On to `C[C@@]1(C(=O)Nc2ccc(F)nc2)CCCN1c1nc(Nc2cc(C3CC3)n[nH]2)c2cccn2n1`, for which the cell viability worked out at 127 ± 2.5%.
Turning to `O=C(O)c1ccc(-c2c[nH]c3ncc(-c4ccccc4)cc23)cc1C1CCCC1`, the cell viability was 96 ± 2.7%.
As for `NC(=O)c1ccc(-c2nc(-c3ccccn3)c(-c3ccc4c(c3)OCO4)[nH]2)cc1`, the cell viability amounted to 107 ± 20%.
For the molecule `C=CCn1c(=O)c2cnc(Nc3ccc(N4CCN(C)CC4)cc3)nc2n1-c1cccc(C(C)(C)O)n1`, the cell viability was 95.2 ± 2.1%.
For `COC(=O)C1=CC[C@@]23CC[C@@H]([C@@](C)(/C=C/C=C(\C)C(=O)O)OC2=O)[C@@]3(OC(C)=O)CC1` [Pseudolaric Acid B], the cell viability was 104 ± 11%.
In the case of `Cc1ccc(C(=O)Nc2ccc(CN3CCN(C)CC3)c(C(F)(F)F)c2)cc1C#Cc1cnc2cccnn12`, the cell viability was determined as 3.31 ± 4.5%.
For the molecule `NC(=O)c1ccc2nc(-c3ccc(Oc4ccc(Cl)cc4)cc3)[nH]c2c1`, the cell viability is 114 ± 6.3%.
Consider `CC(=O)O[C@H]1C(=O)[C@@]2(C)[C@H]([C@H](OC(=O)c3ccccc3)[C@]3(O)C[C@H](OC(=O)[C@H](O)[C@@H](NC(=O)c4ccccc4)c4ccccc4)C(C)=C1C3(C)C)[C@]1(OC(C)=O)CO[C@@H]1C[C@@H]2O` [Paclitaxel], for which the cell viability was -3.89 ± 0.25%.
As for `COc1cc(C(=O)N2CCC(N3CCN(C)CC3)CC2)ccc1Nc1ncc2c(n1)N(C)c1ccccc1C(=O)N2C`, the cell viability was 104 ± 5.1%.
As to `CNc1nc(-c2ccc3c(N)n[nH]c3c2)cc(N2C[C@@H](C(=O)NC3CCCCC3)CC[C@H]2C)n1`, the cell viability is 99.15 ± 0.68%.
In the case of `CN1C/C=C/CCOc2cccc(c2)-c2ccnc(n2)Nc2cccc(c2)C1`, the cell viability came out at 102 ± 22%.
